# Results taken from PubChem BioAssay AID932 (The Scripps Research Institute Molecular Screening Center, 2007).
# Out of some 200,000 compounds screened, about 5,100 (2.5%) were called active. What follows is part of a selection rich in actives, with near analogues and random picks from the rest. A number with no mark means an inactive call.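 How the source made its calls: active means activation above the screen-wide mean activation plus 3 SD (cut at about 130% in these data); inactive means the rest.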
# Test: STAT1 signaling activators, primary screen, cell-based, HTS, luciferase reporter (AID 932);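 further: raw ratio to IFN-gamma control signal so 100% means no change and 0% no light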
# Settings: NIH 3T3 STAT1-luciferase reporter, IFN-gamma, luminescence; at 5.5 µM; active compounds read high; 100% = IFN-gamma alone, no compound
row,Structure (SMILES),activation (% of control)
1,Cc1ccc(/C=C/C(=O)Nc2ccc([N+](=O)[O-])c(NC(=O)/C=C/c3ccc(C)o3)c2)o1,101%
2,O=C(Nc1ccccc1Cl)c1ccc2nsnc2c1,133% (active)
3,N#Cc1c(NC(=O)CCCl)sc2c1CCCCC2,101%
4,Cc1ccc(-n2c(C)cc(C(=O)CSc3nnc4ccccn34)c2C)cc1,150% (active)
5,O=C(Nc1nnc(C2CC2)s1)c1ccccn1,129% (active)
6,CCC(=O)NC(=S)Nc1ccc(NC(=O)c2ccco2)c(Cl)c1,109%
7,COC(=O)c1cccc([N+](=O)[O-])c1CS(=O)(=O)c1ccc(C)cc1,98.8%
8,Cc1c(Cl)cccc1NC(=S)N(Cc1ccccc1)Cc1cccnc1,94.9%
9,O=C(N/N=C/c1ccccn1)C12CC3CC(CC(C3)C1)C2,103%
10,COCCCNC(=S)N1CCCC(c2nc3cc(C)c(C)cc3[nH]2)C1 (stereo not given),140% (active)
11,O=C(OCC#CCSc1nnc(-c2ccncc2)o1)c1sc2ccccc2c1Cl,100%
12,COc1ccc(NC(=O)N2CCCC(c3nc(-c4ccc(F)cc4)no3)C2)cc1 (stereo not given),102%
13,CC(=O)c1cccc(CN2CCC(CO)(Cc3ccccc3)CC2)c1,96%
14,COc1ccc2c(c1)CCc1c(C(=O)N3CCCC3)noc1-2,131% (active)
15,O=c1c2ccccc2nc(N/N=C/c2ccccc2)n1O,113%
16,COc1cccc(C(=O)Nc2cc3c(cc2Br)OCCCO3)c1,141% (active)
17,Cc1nc(C)c(-c2csc(NCCc3ccccc3)n2)s1,102%
18,CCS(=O)(=O)n1nc(-c2ccc(OC)cc2)nc1SC,112%
19,N#Cc1c(N)nc2c(c1N)CC(C(F)(F)F)O2 (stereo not given),92.8%
20,O=c1c(-c2ccccc2)coc2cc(O)ccc12,137% (active)
21,NC(=O)N1CCc2ccccc21,98.2%
22,O=C(Nc1cccc(O)c1)c1ccc(C(=O)c2ccccc2)o1,113%

row,Structure (SMILES),activation (% of control)
1,CCOC(=O)N1CCN(C(=S)Nc2ccc(C)cc2C)CC1,96.2%
2,O=C(Nc1ccncc1)c1ccccc1[N+](=O)[O-],105%
3,CS(=O)(=O)N(CC(=O)N1CCCC1)Cc1ccccc1,98.3%
4,CCCn1nc(C(=O)N2CCCc3ccccc32)c2ccccc2c1=O,97.4%
5,COc1ccc(C2Nc3ccccc3C(=O)N2Cc2ccccc2)cc1Cn1nnc2ccccc21 (stereo not given),101%
6,CCOc1ccc2nc(SC(CC)C(=O)Nc3cc(C)on3)sc2c1 (stereo not given),86.5%
7,CCN(CC(=O)NCc1cccs1)S(=O)(=O)c1ccc(NC(C)=O)cc1,104%
8,COc1ccc2c(c1)CC[C@@H]1[C@@H]2CC[C@]2(C)C(=O)CC[C@@H]12,106%
9,COc1cc(/C=C2/C(=O)ON=C2C)ccc1OCc1cccc(F)c1,128%
10,O=C(Nc1ccccc1)c1ccc2c(c1)OCO2,110%
11,C/C(=N\NS(=O)(=O)c1ccc(Cl)cc1)c1ccc(NC(=O)c2ccco2)cc1,142% (active)
12,CCc1ccc(C2C(C#N)=C(N)N(N(C)C)C3=C2C(=O)CCC3)s1 (stereo not given),105%
13,CC(=O)c1sc(NC(=O)C2=NN(c3ccccc3)C(=O)CC2)nc1C,98.2%
14,CCCC(=O)Nc1nnc(-c2ccccc2)o1,103%
15,CCNc1nc(-c2cc3ccccc3o2)cs1,176% (active)
16,CCn1c(CSCc2c(Cl)cccc2Cl)n[nH]c1=S,98.8%
17,Cc1cc(C2=NNC(=Nc3ccc(S(=O)(=O)N4CCOCC4)cc3)SC2)c(C)n1CC1CCCO1 (stereo not given),99.8%
18,Cc1nc2ccccn2c1C(=O)NN=C1CCN(C)CC1,96.3%
19,CCC(C)N(C(=O)COC(=O)C1C(C(=O)OC)=C(C)NC(C)=C1C(=O)OC)C1CCS(=O)(=O)C1 (stereo not given),102%
20,Cc1ccoc1C(=O)Nc1cccc(Oc2ccccc2)c1,137% (active)
21,COc1ccc(-n2ncc3c(N4CCCc5ccccc54)ncnc32)cc1,187% (active)
22,Cc1cc(/C=C2/C(=N)N3C(=NC2=O)SN=C3S(C)(=O)=O)c(C)n1-c1ccccc1,107%

row,Structure (SMILES),activation (% of control)
1,CC(C)NC(=O)/C(C#N)=C\c1ccc(N(C)C)c(Br)c1,100%
2,CCN(c1ccc(NC(=O)COC(=O)CCc2nc3ccccc3n2-c2ccccc2)cc1)C(C)C,99.5%
3,COC(=O)c1sc(NC(=O)c2ccc(OC)cc2OC)nc1C,75.1%
4,O=C(NCc1cccs1)c1cc(-c2ccccn2)nc2ccc(Br)cc12,106%
5,O=C(CCN1CCCCC1)N=Nc1c(O)[nH]c2ccccc12,93.5%
6,COC(=O)c1ccc(NC(=O)c2ccco2)cc1,124%
7,Cc1ccccc1CC1(CO)CCCN(C(=O)c2cc(-c3ccccc3)no2)C1 (stereo not given),104%
8,CN=C(c1ccccc1)c1c(C)cccc1C,93.1%
9,COc1cccc(C(=O)Nc2nc3ccc(S(C)(=O)=O)cc3s2)c1,119%
10,COc1ccc(/C=C2/SC(=O)N(CCCCCC(=O)Nc3ccccc3C(=O)O)C2=S)cc1,102%
11,C#CCOCCOCCOCCNc1nc(N2CCN(C(=O)[C@H](C(C)C)n3cc(CCO)nn3)CC2)nc(N2CCN(C(=O)[C@H]([C@@H](C)CC)n3cc(CCCN=C(N)N)nn3)CC2)n1,100%
12,Cc1ccc(-c2cc(C(=O)N3CCc4ccccc4C3)no2)cc1,97.3%
13,S=C(c1ccc(-c2ccccc2)o1)N1CCCCC1,138% (active)
14,Cc1cccc(N2CCN(C(=O)/C=C/c3ccco3)CC2)c1C,99.5%
15,CCOC(=O)c1ccc2c(c1)nc(SCC(=O)NC(C)C)n2CC,103%
16,CC(NC(=O)Nc1ccccc1)C(c1cccs1)N1CCN(c2ccccc2)CC1 (stereo not given),87%
17,CC(Oc1ccccc1F)C(=O)NN (stereo not given),98%
18,O=C(Nc1ccc(NC(=O)c2cccs2)cn1)c1ccco1,142% (active)
19,Cc1nn(Cc2ccc(Cl)cc2)c(Cl)c1/C=N/NC(=O)c1cccnc1,94.4%
20,CSCCC(=O)N1CCCC(CNC(=O)c2ccccc2Cl)C1 (stereo not given),96.7%
21,O=C(CSCc1ccc(Cl)cc1)N1CCCCC1,121%
